Hit rate of the full screen: of about 6,200 compounds, about 2,900 (47%) were called active. So high a share suggests a set chosen from earlier hits. Some of the results follow. Unmarked numbers belong to inactive results. Rule as the data show it: active = inhibition above about 50%; inactive = the rest.

The experiment is described as follows: Mycobacterium tuberculosis growth inhibition, primary screen (AID 1259343). The conditions noted are these: inhibition: at 10 µM, hits give high values; outcome: 10 uM.
Usually inhibition stands for the drop in the measured response relative to a control, in per cent. `CCc1cccc2c3c([nH]c12)C(CC)(CC(=O)O)OCC3` (stereo unspecified): the inhibition was 56.6% (active). Regarding `COc1cc(C=NN=c2sc3ccccc3n2C)cc(Br)c1O`, the inhibition was 10.7%.

With `CN(C)c1ccc(-c2nc(-c3cc4c5c(c3)CC(=O)N5CCC4)cs2)cc1`, the inhibition is -34.5%. To `Cc1cc(C)cc(N2C(=O)C3N=NN(c4ccc(Br)c(C)c4)C3C2=O)c1` (stereo unspecified) belongs 89% (active).

As to `O=S(=O)(Nc1nc2ccccc2s1)c1cccs1`, the inhibition is -38.3%. Consider `O=C(NC1CCCCC1)c1ccc(C(F)(F)F)nc1`, for which the inhibition is 57.1% (active). With `S=c1oc(-c2sc3ccccc3c2Cl)nn1CN1CCOCC1` the figure was 1.82%.

Take `CC(C)c1ccc(S(=O)(=O)NCC2CCCO2)cc1` (stereo unspecified): the inhibition was -25.1%.

As to `COC(=O)C1=C(C(=O)OC)SC(=C2C(=S)C(C)(C)Nc3ccccc32)S1`, the inhibition was 27.1%. To `Cc1ccc(NC(=O)CNC(=O)c2ccccc2)cc1C` belongs -8.08%; to `CCOC(=O)COc1ccc2c(=O)c(-c3ccc(Cl)cc3)c(C)oc2c1`, 84% (active).

For `O=S(=O)(Nc1nc2ccccc2nc1Nc1ccc2c(c1)OCO2)c1cccc2nsnc12`, the inhibition is -10.2%. For the molecule `CNC(=O)c1cc(Oc2ccc(NC(=O)Nc3ccc(Cl)c(C(F)(F)F)c3)c(F)c2)ccn1`, the inhibition was 34.8%. With `S=P(NN=C1CCSC1)(c1ccccc1)c1ccccc1` the figure was 62.1% (active); with `O=C(NCc1cc(Br)cs1)c1ccc(Cl)o1`, 37.9%. `COc1c2ccccc2nc2occc12`: the inhibition is 89.7% (active). To `Clc1ccccc1CSc1nnc(-c2ccc[nH]2)o1` belongs -6.43%; to `Clc1ccc(Cn2ncc3c(N4CCCC4)ncnc32)cc1`, 65.3% (active); to `CCc1ccc(N2C(=O)C3N=NN(Cc4ccccc4C)C3C2=O)cc1` (stereo unspecified), 76.5% (active).

`Cc1cccc(C2(O)CCN(C(=O)CCc3ccccc3)CC2)c1C`: the inhibition was 75.2% (active). To `CC(Oc1ccc2cc(Br)ccc2c1)C(=O)NC(N)=O` (stereo unspecified) belongs 80.7% (active); to `Clc1ccc(-c2noc(COc3ccc4c(c3)OCO4)n2)cc1`, 18.1%; to `O=[N+]([O-])c1ccc(Cl)cc1NN=C1C2CC3CC1CC(O)(C3)C2`, 47.3%. As to `CCCCNC(=O)c1cc2sc3ccccc3c2s1`, the inhibition was 101% (active). For `CCCc1cc(=O)[nH]c(-n2nc(C)cc2C)n1`, the inhibition is 6.1%.

On to `CC(=O)c1cccc(CN2CCC(C(=O)Nc3ccc(-c4cccc(C)c4)cc3)CC2)c1`, for which the inhibition was 86.5% (active). To `O=S(=O)(Nc1cc2c(cc1Cl)OCO2)c1ccc(Cl)s1` belongs 101% (active); to `CN(C)Cc1nc(Cl)c2c3c(sc2n1)CCCCC3`, 69.8% (active); to `Fc1ccc(-c2noc3nc(NC4CC4)ccc23)cc1`, 92.9% (active).

For `C=CCn1c(SCc2c(C)noc2C)nc2sc(C)c(C)c2c1=O`, the inhibition is 30.8%. With `N#CC1(c2ccccc2)CCC2(CC1)N=C(N)Nc1nc3cc4c(cc3n12)OCCCO4` (stereo unspecified) the figure was 45.8%; with `OCc1sc(N2CCOCC2)nc1-c1ccccc1`, 89.7% (active); with `Fc1ccccc1OCC1CCCN(Cc2nc(-c3cccs3)no2)C1` (stereo unspecified), 47%.

For the molecule `CCCCCCNS(=O)(=O)c1ccc(Br)s1`, the inhibition was 78.5% (active). For the molecule `COc1cc(N(C)CCC(O)c2ccccc2)ncn1` (stereo unspecified), the inhibition was -15.6%. As to `NCc1ccc(Oc2cccc(Cl)c2Cl)cc1`, the inhibition is 62.9% (active). Turning to `O=[N+]([O-])c1ccc(C=Nn2cnn(Cc3ccccc3Cl)c2=S)o1`, the inhibition was 43.5%. To `Nc1ccc(Cl)c(-c2nc3ccccc3o2)c1` belongs -33.1%; to `Cc1ccn2cc(C(=O)Nc3nc4ccccc4s3)nc2c1`, 50.8% (active). As to `Clc1ccc2c(Oc3ccc(Br)cc3)ccnc2c1`, the inhibition is 58% (active).

As to `Oc1c(C(c2ccc(Br)cc2)N2CCCC2)ccc2cccnc12` (stereo unspecified), the inhibition is 77.3% (active).

As to `Cc1cc(=O)[nH]c(NN=Cc2c3ccccc3cc3ccccc23)n1`, the inhibition is 49.1%.

Turning to `OCC1(Cc2cccc(Cl)c2)CCCN(Cc2nc(-c3ccc(F)cc3)cs2)C1` (stereo unspecified), the inhibition result was “inactive”.

With `COc1cccc(Nc2nccc3c2cc(-c2ccc(N(C)C)cc2)n3C)c1`, the inhibition was 81.2% (active). Regarding `COC(=O)CCn1c(=O)c2c(nc3n(CCc4ccccc4)c(C)cn23)n(C)c1=O`, the inhibition was 2.78%. To `CCOc1ccccc1NC(=O)Nc1ccc(Nc2cc(OC(C)C)nc(C)n2)cc1` belongs 14.6%. To `CCc1cc(=O)[nH]c(-n2nc(C)cc2NC(=O)C2c3ccccc3Oc3ccccc32)n1` belongs 101% (active).

For the molecule `FC(F)(F)c1cccc(OCCCCn2cnc3ccccc32)c1`, the inhibition is 76.6% (active). `O=[N+]([O-])c1ccc2[nH]c(O)c(N=Nc3cccc(C(F)(F)F)c3)c2c1`: the inhibition was -6.56%. For `N#CC(C(=S)Nc1ccccc1)=C1NN=C2CCCCCN21`, the inhibition was 41.7%. In the case of `NC(N)=NN=Cc1ccc(-c2ccccc2)cc1`, the inhibition was 38.6%. With `CCCc1cc(=O)[nH]c(-n2nc(C)cc2NC(=O)/C=C/c2cc(OC)c(OC)c(OC)c2)n1` the figure was 99.8% (active); with `O=S(=O)(Nc1cccc(F)c1)c1cc(Br)ccc1Br`, 29.6%. To `CC(C)CCNC(=O)c1ncc(Cl)c(Cl)c1Cl` belongs 81.3% (active); to `COc1ccc(C)cc1C(=O)Nc1ccc(N2CCCCC2)nc1`, 2.05%. With `O=C(Nc1cccc2cnccc12)OCC(F)(F)F` the figure was 72.3% (active).

For `C=CCN=c1scc(-c2ccc(C)cc2)n1N=Cc1ccc(F)cc1`, the inhibition was -4.92%. With `CC(=NNc1ncnc2sc(C)c(C)c12)c1ccc(Cl)s1` the figure was 47.1%. Turning to `C=Cc1ccc(Cn2cc(C(=O)NCc3ccco3)sc2=O)cc1`, the inhibition is 7.16%. Take `CS(=O)(=O)NC(=O)c1ccc(Oc2ccc(F)cc2F)cc1`: the inhibition is 72.8% (active). To `O=[N+]([O-])c1cc(Br)c(O)c(Br)c1` belongs 98.7% (active); to `CC1=CC(=NN=c2sc3ccccc3n2C)CC(C)(C)C1`, 95% (active); to `CC(C)(C)c1cc2nc(C(=O)O)cc(-c3ccccc3F)n2n1`, 62.4% (active). As for `Cn1c(=O)c2c(ncn2CCOC(=O)c2cc(=O)[nH]c3ccccc23)n(C)c1=O`, the inhibition was -7.86%. Turning to `O=c1ccc(-c2cccc(Br)c2)nn1Cc1cccc(F)c1`, the inhibition is 48.5%. As for `COc1cc(=C2C=c3ccccc3=N2)[nH]/c1=C\c1[nH]c(C)cc1C`, the inhibition was -5.42%.

The values are drawn from PubChem BioAssay AID1259343 (VanderVen Lab, College of Veterinary Medicine, Cornell …, 2017).
